# Shown is part of a subset that was picked to be rich in the strongest signals.
# B1: Apa (Mycobacterium tuberculosis), Rv1860 (protein)
# chain: MHQVDPNLTRRKGRLAALAIAAMASASLVTVAVPATANADPEPAPPVPTTAASPPSTAAAPPAPATPVAPPPPAAANTPNAQPGDPNAAPPPADPNAPPPPVIAPNAPQPVRIDNPVGGFSFALPAGWVESDAAHFDYGSALLSKTTGDPPFPGQPPPVANDTRIVLGRLDQKLYASAEATDSKAAARLGSDMGEFYMPYPGTRINQETVSLDANGVSGSASYYEVKFSDPSKPNGQIWTGVIGSPAANAPDAGPPQRWFVVWLGTANNPVDKGAAKALAESIRPLVAPPPAPAPAPAEPAPAPAPAGEVAPTPTTPTPQRTLPA
# Columns and labels:
# Experiment in all cases: glycan array binding signal (z-score within array); higher = stronger binding
# Settings in all cases: glycan notation: IUPAC condensed, linker removed
# [1] = target: Fuc(a1-2)Gal(b1-3)GalNAc(a1-3)[Fuc(a1-2)]Gal(b1-4)Glc
# In short: (§1)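 Glycan array binding is given as a within-array Z-score, which can be read as non-binding when negative. The arrays, 3228 of them, came from the Consortium for Functional Glycomics database and were retained only where the protein sequence was available. Z-scores were averaged across arrays of the same protein sequence at different concentrations or buffers and across linkers.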
# [2] = target: Fuc(a1-2)Gal(b1-3)GalNAc(b1-3)Gal
# In short: as §1
# Fuc(a1-2)Gal(b1-4)Glc6S = target: Fuc(a1-2)Gal(b1-4)Glc6S
# In short: as §1
# [3] = target: Fuc(a1-2)Gal6S(b1-3)GlcNAc6S
# In short: as §1
# [4] = target: Fuc(a1-2)Gal6S(b1-4)Glc6S
# In short: as §1
# [5] = target: Fuc(a1-2)[Gal(a1-3)]Gal(b1-3)GlcNAc(b1-2)Man(a1-3)[Fuc(a1-2)[Gal(a1-3)]Gal(b1-3)GlcNAc(b1-2)Man(a1-6)]Man(b1-4)GlcNAc(b1-4)[Fuc(a1-6)]GlcNAc
# In short: as §1
# [6] = target: Fuc(a1-2)[Gal(a1-3)]Gal(b1-4)[Fuc(a1-3)]Glc
# In short: as §1
# [7] = target: Fuc(a1-2)[Gal(a1-3)]Gal(b1-4)[Fuc(a1-3)]GlcNAc
# In short: as §1
# [8] = target: Fuc(a1-2)[GalNAc(a1-3)]Gal(b1-3)GalNAc(a1-3)[Fuc(a1-2)]Gal(b1-4)GlcNAc
# In short: as §1
# [9] = target: Fuc(a1-2)[GalNAc(a1-3)]Gal(b1-3)GalNAc(b1-3)Gal(a1-4)Gal(b1-4)Glc
# In short: as §1
# [10] = target: Fuc(a1-2)[GalNAc(a1-3)]Gal(b1-4)GlcNAc
# In short: as §1
# [11] = target: Fuc(a1-3)[Gal(b1-4)]Glc6S
# In short: as §1
# [12] = target: Fuc(a1-3)[Gal(b1-4)]GlcNAc(b1-3)Gal(b1-4)[Fuc(a1-3)]GlcNAc
# In short: as §1
# [13] = target: Fuc(a1-3)[Gal(b1-4)]GlcNAc6S
# In short: as §1
# Fuc(a1-4)GlcNAc = target: Fuc(a1-4)GlcNAc
# In short: as §1
# Gal(b1-3)GlcNAc(b1-2)Man = target: Gal(b1-3)GlcNAc(b1-2)Man
# In short: as §1
# [14] = target: Gal(b1-3)GlcNAc(b1-2)Man(a1-3)[Gal(b1-3)GlcNAc(b1-2)Man(a1-6)]Man(b1-4)GlcNAc(b1-4)GlcNAc
# In short: as §1
# [15] = target: Gal(b1-3)GlcNAc(b1-3)Gal(b1-3)GlcNAc
# In short: as §1
# Gal(b1-3)GlcNAc6S = target: Gal(b1-3)GlcNAc6S
# In short: as §1
# [16] = target: Gal(b1-4)GalNAc(b1-3)[Fuc(a1-2)]Gal(b1-4)GlcNAc
# In short: as §1
# [17] = target: Gal(b1-4)GlcNAc(a1-6)Gal(b1-4)GlcNAc
# In short: as §1
# [18] = target: Gal(b1-4)GlcNAc(b1-2)Man(a1-3)[Gal(b1-4)GlcNAc(b1-2)Man(a1-6)]Man(b1-4)GlcNAc(b1-4)[Fuc(a1-6)]GlcNAc
# In short: as §1
# [19] = target: Gal(b1-4)GlcNAc(b1-2)[Gal(b1-4)GlcNAc(b1-4)]Man(a1-3)[GlcNAc(b1-4)][Gal(b1-4)GlcNAc(b1-2)[Gal(b1-4)GlcNAc(b1-6)]Man(a1-6)]Man(b1-4)GlcNAc(b1-4)GlcNAc
# In short: as §1
# [20] = target: Gal(b1-4)GlcNAc(b1-3)Gal(b1-3)GlcNAc
# In short: as §1
# [21] = target: Gal(b1-4)GlcNAc(b1-3)Gal(b1-4)GlcNAc
# In short: as §1
# Gal(b1-4)GlcNAc6P = target: Gal(b1-4)GlcNAc6P
# In short: as §1
# [22] = target: GalNAc(b1-4)GlcNAc(b1-2)Man
# In short: as §1
# GalNAc(b1-4)GlcNAc6S = target: GalNAc(b1-4)GlcNAc6S
# In short: as §1
# GalNAc6S(b1-4)GlcNAc = target: GalNAc6S(b1-4)GlcNAc
# In short: as §1
# Glc(b1-4)Glc = target: Glc(b1-4)Glc
# In short: as §1
# Glc(b1-6)Glc = target: Glc(b1-6)Glc
# In short: as §1
# [23] = target: GlcNAc(b1-2)Man(a1-3)[GlcNAc(b1-4)][GlcNAc(b1-2)Man(a1-6)]Man(b1-4)GlcNAc(b1-4)[Fuc(a1-6)]GlcNAc
# In short: as §1
# [24] = target: GlcNAc(b1-2)[GlcNAc(b1-4)]Man(a1-3)[GlcNAc(b1-2)Man(a1-6)]Man(b1-4)GlcNAc(b1-4)GlcNAc
# In short: as §1
# [25] = target: GlcNAc(b1-2)[GlcNAc(b1-4)]Man(a1-3)[GlcNAc(b1-4)][GlcNAc(b1-2)[GlcNAc(b1-6)]Man(a1-6)]Man(b1-4)GlcNAc(b1-4)[Fuc(a1-6)]GlcNAc
# In short: as §1
# [26] = target: GlcNAc(b1-3)Gal(b1-4)GlcNAc(b1-3)[GlcNAc(b1-3)Gal(b1-4)GlcNAc(b1-3)]GalNAc
# In short: as §1
# [27] = target: GlcNAc(b1-3)[GlcNAc(b1-6)]GalNAc
# In short: as §1
# [28] = target: GlcNAc(b1-6)Gal(b1-4)GlcNAc
# In short: as §1
# GlcNAc(b1-6)GalNAc = target: GlcNAc(b1-6)GalNAc
# In short: as §1
# [29] = target: Man(a1-2)Man(a1-6)[Man(a1-3)]Man(a1-6)[Man(a1-2)Man(a1-2)Man(a1-3)]Man
# In short: as §1
# Man(a1-6)Man = target: Man(a1-6)Man
# In short: as §1
# MurNAc(b1-4)GlcNAc = target: MurNAc(b1-4)GlcNAc
# In short: as §1
# [30] = target: Neu5Ac(a2-3)Gal(b1-3)[GlcNAc(b1-6)]GalNAc
# In short: as §1
# [31] = target: Neu5Ac(a2-3)Gal(b1-4)GlcNAc(b1-2)Man(a1-3)[Neu5Ac(a2-3)Gal(b1-4)GlcNAc(b1-2)Man(a1-6)]Man(b1-4)GlcNAc(b1-4)GlcNAc
# In short: as §1
# [32] = target: Neu5Ac(a2-3)Gal(b1-4)GlcNAc(b1-2)Man(a1-3)[Neu5Ac(a2-3)Gal(b1-4)GlcNAc(b1-2)Man(a1-6)]Man(b1-4)GlcNAc(b1-4)[Fuc(a1-6)]GlcNAc
# In short: as §1
# [33] = target: Neu5Ac(a2-3)Gal(b1-4)GlcNAc(b1-2)Man(a1-3)[Neu5Ac(a2-6)Gal(b1-4)GlcNAc(b1-2)Man(a1-6)]Man(b1-4)GlcNAc(b1-4)GlcNAc
# In short: as §1
# [34] = target: Neu5Ac(a2-3)Gal(b1-4)[Fuc(a1-3)]GlcNAc(b1-6)[Neu5Ac(a2-3)Gal(b1-3)]GalNAc
# In short: as §1
# [35] = target: Neu5Ac(a2-3)Gal6S(b1-4)GlcNAc
# In short: as §1
# [36] = target: Neu5Ac(a2-3)Gal6S(b1-4)[Fuc(a1-3)]GlcNAc
# In short: as §1
# [37] = target: Neu5Ac(a2-6)Gal(b1-4)GlcNAc(b1-2)Man(a1-3)[Neu5Ac(a2-3)Gal(b1-4)GlcNAc(b1-2)Man(a1-6)]Man(b1-4)GlcNAc(b1-4)GlcNAc
# In short: as §1
# [38] = target: Neu5Ac(a2-6)Gal(b1-4)GlcNAc(b1-3)Gal(b1-4)GlcNAc(b1-6)[Gal(b1-3)]GalNAc
# In short: as §1
# Neu5Ac(b2-6)GalNAc = target: Neu5Ac(b2-6)GalNAc
# In short: as §1
# Neu5Gc(a2-3)Gal(b1-4)Glc = target: Neu5Gc(a2-3)Gal(b1-4)Glc
# In short: as §1
binder,measurement,setting,value
B1,glycan array binding signal (z-score),[1],2.08
same,glycan array binding signal (z-score),[2],4.21
same,glycan array binding signal (z-score),Fuc(a1-2)Gal(b1-4)Glc6S,-0.06
same,glycan array binding signal (z-score),[3],2.87
same,glycan array binding signal (z-score),[4],1.9
same,glycan array binding signal (z-score),[5],0.338
same,glycan array binding signal (z-score),[6],-0.318
same,glycan array binding signal (z-score),[7],0.273
same,glycan array binding signal (z-score),[8],14.3
same,glycan array binding signal (z-score),[9],5.64
same,glycan array binding signal (z-score),[10],-0.327
same,glycan array binding signal (z-score),[11],0.898
same,glycan array binding signal (z-score),[12],0.272
same,glycan array binding signal (z-score),[13],1.94
same,glycan array binding signal (z-score),Fuc(a1-4)GlcNAc,-0.036
same,glycan array binding signal (z-score),Gal(b1-3)GlcNAc(b1-2)Man,2.77
same,glycan array binding signal (z-score),[14],-0.376
same,glycan array binding signal (z-score),[15],-0.31
same,glycan array binding signal (z-score),Gal(b1-3)GlcNAc6S,-0.259
same,glycan array binding signal (z-score),[16],5.04
same,glycan array binding signal (z-score),[17],0.281
same,glycan array binding signal (z-score),[18],-0.333
same,glycan array binding signal (z-score),[19],0.024
same,glycan array binding signal (z-score),[20],-0.238
same,glycan array binding signal (z-score),[21],-0.271
same,glycan array binding signal (z-score),Gal(b1-4)GlcNAc6P,-0.455
same,glycan array binding signal (z-score),[22],-0.412
same,glycan array binding signal (z-score),GalNAc(b1-4)GlcNAc6S,-0.421
same,glycan array binding signal (z-score),GalNAc6S(b1-4)GlcNAc,2.78
same,glycan array binding signal (z-score),Glc(b1-4)Glc,2.25
same,glycan array binding signal (z-score),Glc(b1-6)Glc,-0.327
same,glycan array binding signal (z-score),[23],-0.607
same,glycan array binding signal (z-score),[24],-0.083
same,glycan array binding signal (z-score),[25],-0.482
same,glycan array binding signal (z-score),[26],0.26
same,glycan array binding signal (z-score),[27],-0.468
same,glycan array binding signal (z-score),[28],-0.453
same,glycan array binding signal (z-score),GlcNAc(b1-6)GalNAc,-0.174
same,glycan array binding signal (z-score),[29],0.102
same,glycan array binding signal (z-score),Man(a1-6)Man,-0.69
same,glycan array binding signal (z-score),MurNAc(b1-4)GlcNAc,-0.3
same,glycan array binding signal (z-score),[30],-0.268
same,glycan array binding signal (z-score),[31],-0.603
same,glycan array binding signal (z-score),[32],0.28
same,glycan array binding signal (z-score),[33],-0.452
same,glycan array binding signal (z-score),[34],0.026
same,glycan array binding signal (z-score),[35],-0.642
same,glycan array binding signal (z-score),[36],-0.633
same,glycan array binding signal (z-score),[37],-0.473
same,glycan array binding signal (z-score),[38],-0.533
same,glycan array binding signal (z-score),Neu5Ac(b2-6)GalNAc,-0.414
same,glycan array binding signal (z-score),Neu5Gc(a2-3)Gal(b1-4)Glc,-0.297

# From the supplement of paper PMC8728848
